Experimental data: PMC5700166

What was measured:
[1] = target: T1, GST-Nv-NF-kB (Ser allele) (Nematostella vectensis, UniProt A7UNT2 2-411); assay: protein-binding microarray (PBM); PBM: ~300 nM protein, 6 mM HEPES pH 7.8, 80 mM KCl, 0.5 mM EDTA, 0.5 mM EGTA, 6% glycerol, 35 ng/ul poly-dIdC, 1% milk, 1 h, room temperature; Ap Aiptasia and Nv Nematostella (sea anemones) / Co Capsaspora / Aq Amphimedon (sponge) / Dm Drosophila / Hu human; RHD is the Rel homology domain; high values mean tight binding; details: dsDNA, one strand shown
T1 sequence: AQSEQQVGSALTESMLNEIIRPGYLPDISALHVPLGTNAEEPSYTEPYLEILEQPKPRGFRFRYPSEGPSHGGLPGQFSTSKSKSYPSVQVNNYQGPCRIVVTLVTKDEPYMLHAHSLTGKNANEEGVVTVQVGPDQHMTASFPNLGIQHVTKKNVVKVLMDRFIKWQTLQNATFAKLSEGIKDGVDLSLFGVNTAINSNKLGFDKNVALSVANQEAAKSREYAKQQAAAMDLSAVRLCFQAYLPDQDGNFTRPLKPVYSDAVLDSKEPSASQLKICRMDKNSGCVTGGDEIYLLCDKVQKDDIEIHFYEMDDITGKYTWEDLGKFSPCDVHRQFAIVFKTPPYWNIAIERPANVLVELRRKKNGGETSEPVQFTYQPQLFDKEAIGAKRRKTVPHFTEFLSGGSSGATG

[2] = target: GST-Hu-p50 (Homo sapiens, UniProt P19838 7-356); assay: as above; details: dsDNA, one strand shown
Chain of GST-Hu-p50 (P19838 7-356): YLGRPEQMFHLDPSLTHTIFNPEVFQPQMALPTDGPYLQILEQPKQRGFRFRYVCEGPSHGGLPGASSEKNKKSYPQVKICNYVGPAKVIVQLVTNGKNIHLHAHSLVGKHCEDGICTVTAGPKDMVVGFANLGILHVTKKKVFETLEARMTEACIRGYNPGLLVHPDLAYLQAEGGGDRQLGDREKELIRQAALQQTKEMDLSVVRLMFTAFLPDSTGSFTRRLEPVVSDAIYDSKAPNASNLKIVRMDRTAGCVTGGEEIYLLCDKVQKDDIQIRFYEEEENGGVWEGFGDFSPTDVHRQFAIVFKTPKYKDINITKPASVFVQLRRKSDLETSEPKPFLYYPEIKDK

Sequence	binding signal [1]	binding signal [2]
CCGATTAACATCAAGAGTTTCCCTGATGTTAATCGGGTCTTGATTCGCTTGACGCTGCTG	4.9 z-score	3.64 z-score
CCGATTAACATCAGGGGATTAGATGATGTTAATCGGGTCTTGATTCGCTTGACGCTGCTG	6.46 z-score	4.35 z-score
CCGATTAACATCAGGGAAAGTAATGATGTTAATCGGGTCTTGATTCGCTTGACGCTGCTG	5.14 z-score	3.58 z-score
CCGATTAACATCAAAACAATCCCTGATGTTAATCGGGTCTTGATTCGCTTGACGCTGCTG	1.53 z-score	2.64 z-score
CCGATTAACATCACATCTTTCCCTGATGTTAATCGGGTCTTGATTCGCTTGACGCTGCTG	4.65 z-score	2.43 z-score
CCGATTAACATCAGGGGGTAAAATGATGTTAATCGGGTCTTGATTCGCTTGACGCTGCTG	6.35 z-score	4.51 z-score
CCGATTAACATCAGGGACACCCCTGATGTTAATCGGGTCTTGATTCGCTTGACGCTGCTG	3.24 z-score	4.03 z-score
CCGATTAACATCAAGCAATTCCCTGATGTTAATCGGGTCTTGATTCGCTTGACGCTGCTG	3.87 z-score	2.99 z-score
CCGATTAACATCAACCACCCCCTTGATGTTAATCGGGTCTTGATTCGCTTGACGCTGCTG	3.4 z-score	4.03 z-score
CCGATTAACATCAGGGGAAGGGATGATGTTAATCGGGTCTTGATTCGCTTGACGCTGCTG	5.77 z-score	3.4 z-score
CCGATTAACATCAACATGGGAATTGATGTTAATCGGGTCTTGATTCGCTTGACGCTGCTG	1.75 z-score	1.37 z-score
CCGATTAACATCAGGGATACCCCTGATGTTAATCGGGTCTTGATTCGCTTGACGCTGCTG	2.97 z-score	4.12 z-score
CCGATTAACATCACCGCCCCACGTGATGTTAATCGGGTCTTGATTCGCTTGACGCTGCTG	1.37 z-score	2.36 z-score
CCGATTAACATCAAGGGATTTTCTGATGTTAATCGGGTCTTGATTCGCTTGACGCTGCTG	5.14 z-score	4.49 z-score
CCGATTAACATCAGGAAAACACCTGATGTTAATCGGGTCTTGATTCGCTTGACGCTGCTG	3.23 z-score	4.77 z-score
CCGATTAACATCAGGGAATTCCATGATGTTAATCGGGTCTTGATTCGCTTGACGCTGCTG	5.22 z-score	4.7 z-score
CCGATTAACATCAGAACATTCCCTGATGTTAATCGGGTCTTGATTCGCTTGACGCTGCTG	3.49 z-score	3.65 z-score
CCGATTAACATCACGCAACCCCCTGATGTTAATCGGGTCTTGATTCGCTTGACGCTGCTG	4.87 z-score	5.03 z-score
CCGATTAACATCAGGGGTTTCCATGATGTTAATCGGGTCTTGATTCGCTTGACGCTGCTG	4 z-score	4.95 z-score
CCGATTAACATCAGGAAATGCCCTGATGTTAATCGGGTCTTGATTCGCTTGACGCTGCTG	1.15 z-score	2.89 z-score
CCGATTAACATCAAAGCATTCCCTGATGTTAATCGGGTCTTGATTCGCTTGACGCTGCTG	2.52 z-score	2.12 z-score
CCGATTAACATCAGGGGGCAAGATGATGTTAATCGGGTCTTGATTCGCTTGACGCTGCTG	1.92 z-score	2.2 z-score
CCGATTAACATCAAGGGATCCCCTGATGTTAATCGGGTCTTGATTCGCTTGACGCTGCTG	6.37 z-score	5.23 z-score
